Assays:
Assay in all cases: DAPPL (digital affinity profiling via proximity ligation, sequencing); 10 mM Tris-HCl pH 7.5, 50 mM NaCl, 1 mM DTT, 4% glycerol, room temperature, 30 min; GST-TFs on glutathione beads, 16-mer random dsDNA library, 0.1% formaldehyde crosslink after washing; high values mean tight binding
Conditions in all cases: protein: recombinant; tags: N-terminal GST; dsDNA, one strand shown
GABPA = biological target: T1, GABPA (Homo sapiens, UniProt Q06546 1-454)
T1 sequence: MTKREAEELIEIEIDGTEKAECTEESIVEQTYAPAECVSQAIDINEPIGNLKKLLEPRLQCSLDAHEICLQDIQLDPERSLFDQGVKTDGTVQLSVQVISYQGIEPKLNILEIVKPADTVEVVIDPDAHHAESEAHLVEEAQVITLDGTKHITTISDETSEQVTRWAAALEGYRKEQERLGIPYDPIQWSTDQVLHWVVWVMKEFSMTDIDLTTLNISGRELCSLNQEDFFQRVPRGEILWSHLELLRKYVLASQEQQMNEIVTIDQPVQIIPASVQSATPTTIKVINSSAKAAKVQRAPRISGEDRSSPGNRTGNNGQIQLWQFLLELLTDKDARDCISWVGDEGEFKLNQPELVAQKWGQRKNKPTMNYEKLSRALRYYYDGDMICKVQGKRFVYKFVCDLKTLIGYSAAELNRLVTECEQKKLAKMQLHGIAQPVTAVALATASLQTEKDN
Summary of the method: (§1)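 Pools were built from human transcription factors expressed in yeast as GST fusions, captured on glutathione beads and DNA-barcoded, along with a tag-only sample. Incubation with 200 nmole of a 16-mer random double-stranded DNA library lasted 30 min at room temperature in Tris/NaCl/DTT/glycerol buffer, and was followed by washing, 0.1% formaldehyde crosslinking, proximity ligation, PCR amplification and Illumina NextSeq500 sequencing. Binding signal is the quotient of each hexamer's read frequency for a factor and its frequency for the tag-only sample.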

ELF1 = ELF1 (Homo sapiens, UniProt P32519 1-619)
Chain of ELF1 (P32519 whole entry): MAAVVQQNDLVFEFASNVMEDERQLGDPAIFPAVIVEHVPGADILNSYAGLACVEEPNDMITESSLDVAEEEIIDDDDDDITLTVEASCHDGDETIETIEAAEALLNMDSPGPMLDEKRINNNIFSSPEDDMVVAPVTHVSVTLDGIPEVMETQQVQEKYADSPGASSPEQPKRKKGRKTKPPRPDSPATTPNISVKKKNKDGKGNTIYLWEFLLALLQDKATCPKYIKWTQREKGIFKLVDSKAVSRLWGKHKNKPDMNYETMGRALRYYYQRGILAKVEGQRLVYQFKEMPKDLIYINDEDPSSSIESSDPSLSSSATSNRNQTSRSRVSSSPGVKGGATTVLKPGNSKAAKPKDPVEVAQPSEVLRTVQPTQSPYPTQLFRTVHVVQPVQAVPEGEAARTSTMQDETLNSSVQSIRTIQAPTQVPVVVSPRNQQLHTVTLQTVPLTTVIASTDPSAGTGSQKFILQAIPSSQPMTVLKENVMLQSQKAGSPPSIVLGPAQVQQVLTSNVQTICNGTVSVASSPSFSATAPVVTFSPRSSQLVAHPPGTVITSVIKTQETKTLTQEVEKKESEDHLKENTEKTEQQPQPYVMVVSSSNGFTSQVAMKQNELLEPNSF
Summary of the method: as §1

SPI1 = SPI1 (Homo sapiens, UniProt P17947 1-270)
Summary of the method: as §1

SPIC = biological target: T2, SPIC (Homo sapiens, UniProt Q8N5J4 1-248)
T2 sequence: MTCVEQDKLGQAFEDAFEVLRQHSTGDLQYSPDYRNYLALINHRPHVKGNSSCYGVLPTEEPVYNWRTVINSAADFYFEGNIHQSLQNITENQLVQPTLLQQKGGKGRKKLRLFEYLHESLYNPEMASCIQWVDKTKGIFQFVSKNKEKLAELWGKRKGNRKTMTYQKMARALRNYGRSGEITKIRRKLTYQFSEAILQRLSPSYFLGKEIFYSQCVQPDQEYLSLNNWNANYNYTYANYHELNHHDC
Summary of the method: as §1

ELF4 = ELF4 (Homo sapiens, UniProt Q99607 1-663)
Chain of ELF4 (Q99607 whole entry): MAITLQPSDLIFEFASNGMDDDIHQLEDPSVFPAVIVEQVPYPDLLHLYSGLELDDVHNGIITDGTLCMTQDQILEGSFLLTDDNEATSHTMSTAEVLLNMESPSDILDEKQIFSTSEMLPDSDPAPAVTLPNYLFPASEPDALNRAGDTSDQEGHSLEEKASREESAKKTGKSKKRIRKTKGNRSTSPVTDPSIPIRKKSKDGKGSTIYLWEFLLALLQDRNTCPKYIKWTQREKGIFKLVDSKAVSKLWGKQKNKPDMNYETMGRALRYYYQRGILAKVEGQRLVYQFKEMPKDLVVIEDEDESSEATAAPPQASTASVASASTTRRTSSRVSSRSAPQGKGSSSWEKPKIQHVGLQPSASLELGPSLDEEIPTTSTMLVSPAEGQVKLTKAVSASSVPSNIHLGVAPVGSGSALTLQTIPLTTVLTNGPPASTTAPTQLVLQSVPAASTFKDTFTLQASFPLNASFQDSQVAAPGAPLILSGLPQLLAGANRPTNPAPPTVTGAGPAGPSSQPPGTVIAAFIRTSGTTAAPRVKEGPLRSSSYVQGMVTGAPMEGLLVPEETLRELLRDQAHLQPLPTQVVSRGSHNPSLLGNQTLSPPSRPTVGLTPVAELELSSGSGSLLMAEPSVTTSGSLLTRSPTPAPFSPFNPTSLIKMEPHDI
Summary of the method: as §1

ELF3 = biological target: T3, ELF3 (Homo sapiens, UniProt P78545 1-371)
T3 sequence: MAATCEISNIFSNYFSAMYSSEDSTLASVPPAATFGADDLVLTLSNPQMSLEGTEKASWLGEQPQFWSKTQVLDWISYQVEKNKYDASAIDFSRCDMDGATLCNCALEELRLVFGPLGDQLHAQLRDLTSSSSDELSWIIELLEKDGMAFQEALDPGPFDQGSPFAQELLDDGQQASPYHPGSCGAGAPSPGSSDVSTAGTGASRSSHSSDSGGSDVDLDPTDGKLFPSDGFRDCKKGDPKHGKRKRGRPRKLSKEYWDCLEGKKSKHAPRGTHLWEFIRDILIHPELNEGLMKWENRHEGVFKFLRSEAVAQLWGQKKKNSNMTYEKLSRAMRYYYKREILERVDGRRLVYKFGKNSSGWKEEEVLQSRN
Summary of the method: as §1

ETV1 = ETV1 (Homo sapiens, UniProt P50549 1-477)
Chain of ETV1 (P50549 whole entry): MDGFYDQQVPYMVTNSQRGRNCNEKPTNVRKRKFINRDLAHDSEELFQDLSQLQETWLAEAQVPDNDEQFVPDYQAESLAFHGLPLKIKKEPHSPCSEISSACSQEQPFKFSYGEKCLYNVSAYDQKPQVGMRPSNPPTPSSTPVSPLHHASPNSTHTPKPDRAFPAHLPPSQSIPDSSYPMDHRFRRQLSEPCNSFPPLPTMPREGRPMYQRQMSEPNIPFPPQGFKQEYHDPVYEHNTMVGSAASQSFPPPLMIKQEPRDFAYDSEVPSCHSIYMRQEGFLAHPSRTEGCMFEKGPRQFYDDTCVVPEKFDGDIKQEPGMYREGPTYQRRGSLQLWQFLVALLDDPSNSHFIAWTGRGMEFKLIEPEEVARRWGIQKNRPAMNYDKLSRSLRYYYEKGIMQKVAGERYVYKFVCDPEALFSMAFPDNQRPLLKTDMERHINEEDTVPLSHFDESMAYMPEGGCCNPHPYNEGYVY
Summary of the method: as §1

ETV7 = biological target: T4, ETV7 (Homo sapiens, UniProt Q9Y603 1-341)
T4 sequence: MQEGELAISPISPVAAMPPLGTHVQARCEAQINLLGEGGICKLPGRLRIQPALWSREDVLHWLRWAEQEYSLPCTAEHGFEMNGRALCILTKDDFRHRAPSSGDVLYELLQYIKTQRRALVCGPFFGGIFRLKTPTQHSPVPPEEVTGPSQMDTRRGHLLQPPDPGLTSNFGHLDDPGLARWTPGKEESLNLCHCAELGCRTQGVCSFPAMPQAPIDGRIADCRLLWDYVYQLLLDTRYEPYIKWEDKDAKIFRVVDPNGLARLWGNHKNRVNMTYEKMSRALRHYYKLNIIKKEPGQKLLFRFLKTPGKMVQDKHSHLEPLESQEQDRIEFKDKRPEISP
Summary of the method: as §1

ELF5 = biological target: T5, ELF5 (Homo sapiens, UniProt Q9UKW6-2 1-255)
T5 sequence: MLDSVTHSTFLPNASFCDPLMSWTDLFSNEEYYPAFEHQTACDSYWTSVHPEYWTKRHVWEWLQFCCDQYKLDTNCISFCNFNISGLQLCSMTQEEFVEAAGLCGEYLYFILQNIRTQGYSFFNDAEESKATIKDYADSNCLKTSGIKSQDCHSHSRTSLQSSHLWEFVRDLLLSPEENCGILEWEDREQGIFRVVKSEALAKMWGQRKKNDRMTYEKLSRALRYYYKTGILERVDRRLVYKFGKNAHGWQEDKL
Summary of the method: as §1

ETV3 = biological target: T6, ETV3 (Homo sapiens, UniProt P41162-2 1-143)
T6 sequence: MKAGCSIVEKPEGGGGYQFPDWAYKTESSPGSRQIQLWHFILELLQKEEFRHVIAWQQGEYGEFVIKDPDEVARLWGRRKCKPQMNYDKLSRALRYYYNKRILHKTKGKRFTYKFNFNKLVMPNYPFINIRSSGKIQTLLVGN
Summary of the method: as §1

ETV6 = ETV6 (Homo sapiens, UniProt P41212 1-452)
Chain of ETV6 (P41212 whole entry): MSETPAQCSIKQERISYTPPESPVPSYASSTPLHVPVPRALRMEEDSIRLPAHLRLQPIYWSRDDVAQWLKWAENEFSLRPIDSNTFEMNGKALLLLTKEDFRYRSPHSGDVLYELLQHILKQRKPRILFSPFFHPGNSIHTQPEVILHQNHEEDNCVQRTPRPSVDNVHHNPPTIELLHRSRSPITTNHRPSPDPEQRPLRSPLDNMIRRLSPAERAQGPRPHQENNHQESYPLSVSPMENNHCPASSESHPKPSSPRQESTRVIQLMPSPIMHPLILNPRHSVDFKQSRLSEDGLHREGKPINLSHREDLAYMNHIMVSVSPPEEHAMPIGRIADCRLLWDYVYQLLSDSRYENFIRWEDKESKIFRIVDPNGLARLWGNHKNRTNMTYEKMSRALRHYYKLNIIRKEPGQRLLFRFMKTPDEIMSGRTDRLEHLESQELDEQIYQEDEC
Summary of the method: as §1

ELK3 = biological target: T7, ELK3 (Homo sapiens, UniProt P41970 1-407)
T7 sequence: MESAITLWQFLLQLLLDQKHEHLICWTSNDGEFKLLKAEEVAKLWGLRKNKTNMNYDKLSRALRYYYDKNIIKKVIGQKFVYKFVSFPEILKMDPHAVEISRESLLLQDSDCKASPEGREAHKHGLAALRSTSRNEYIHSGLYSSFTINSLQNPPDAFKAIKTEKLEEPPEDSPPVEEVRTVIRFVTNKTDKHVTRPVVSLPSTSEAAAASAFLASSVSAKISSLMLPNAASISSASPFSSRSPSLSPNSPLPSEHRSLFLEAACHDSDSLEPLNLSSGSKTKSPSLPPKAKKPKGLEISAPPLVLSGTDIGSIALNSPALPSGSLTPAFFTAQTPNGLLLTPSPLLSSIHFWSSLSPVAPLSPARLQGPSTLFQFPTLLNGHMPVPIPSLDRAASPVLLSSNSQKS
Summary of the method: as §1

ELK4 = biological target: T8, ELK4 (Homo sapiens, UniProt P28324-2 1-405)
T8 sequence: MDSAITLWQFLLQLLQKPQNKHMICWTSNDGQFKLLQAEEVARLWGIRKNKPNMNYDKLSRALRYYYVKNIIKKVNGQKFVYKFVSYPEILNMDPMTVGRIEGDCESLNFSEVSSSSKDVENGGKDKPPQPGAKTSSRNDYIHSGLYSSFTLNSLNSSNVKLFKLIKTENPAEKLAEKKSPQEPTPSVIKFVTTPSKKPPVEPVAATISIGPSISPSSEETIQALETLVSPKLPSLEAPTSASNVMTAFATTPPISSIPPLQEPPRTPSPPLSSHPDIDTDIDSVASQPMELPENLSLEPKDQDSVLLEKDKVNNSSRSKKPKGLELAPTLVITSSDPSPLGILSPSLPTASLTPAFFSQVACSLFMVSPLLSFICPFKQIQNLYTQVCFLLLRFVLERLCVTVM
Summary of the method: as §1

ETS2 = biological target: T9, ETS2 (Homo sapiens, UniProt P15036 1-469)
T9 sequence: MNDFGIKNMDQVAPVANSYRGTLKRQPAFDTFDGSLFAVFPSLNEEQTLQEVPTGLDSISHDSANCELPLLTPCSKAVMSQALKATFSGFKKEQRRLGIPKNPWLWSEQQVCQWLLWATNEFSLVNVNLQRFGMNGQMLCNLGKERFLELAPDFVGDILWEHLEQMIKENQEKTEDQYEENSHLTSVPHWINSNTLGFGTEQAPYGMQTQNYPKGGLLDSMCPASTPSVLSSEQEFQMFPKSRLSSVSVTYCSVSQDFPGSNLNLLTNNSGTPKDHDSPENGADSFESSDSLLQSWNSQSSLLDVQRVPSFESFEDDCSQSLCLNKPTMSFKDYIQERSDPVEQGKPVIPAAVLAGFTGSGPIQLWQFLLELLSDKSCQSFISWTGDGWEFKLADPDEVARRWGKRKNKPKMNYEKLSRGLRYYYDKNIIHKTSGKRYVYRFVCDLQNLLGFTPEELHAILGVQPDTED
Summary of the method: as §1

With AACGCG the binding signal (GABPA) was 1.04 fold enrichment (6-mer frequency, TF over GST control), the binding signal (ELF1) was 1.05 fold enrichment (6-mer frequency, TF over GST control) and the binding signal (SPI1) was 1.05 fold enrichment (6-mer frequency, TF over GST control). The binding signal (SPIC) was 1.1 fold enrichment (6-mer frequency, TF over GST control), the binding signal (ELF4) was 1.01 fold enrichment (6-mer frequency, TF over GST control) and the binding signal (ELF3) was 1.02 fold enrichment (6-mer frequency, TF over GST control). For the same sequence, the binding signal (ETV1) was 1.04 fold enrichment (6-mer frequency, TF over GST control), the binding signal (ETV7) was 1.02 fold enrichment (6-mer frequency, TF over GST control) and the binding signal (ELF5) was 1.03 fold enrichment (6-mer frequency, TF over GST control). The binding signal (ETV3) was 1.1 fold enrichment (6-mer frequency, TF over GST control) and the binding signal (ETV6) was 1.01 fold enrichment (6-mer frequency, TF over GST control).

In the case of CTAGGG, the binding signal (SPIC) is reported as 1.07 fold enrichment (6-mer frequency, TF over GST control).

For AGGTGT, the binding signal (SPIC) was 1.02 fold enrichment (6-mer frequency, TF over GST control) and the binding signal (ELF3) was 1.05 fold enrichment (6-mer frequency, TF over GST control).

In the case of CACTGA, the binding signal (GABPA) is reported as 1.09 fold enrichment (6-mer frequency, TF over GST control), the binding signal (ELF1) is reported as 1.02 fold enrichment (6-mer frequency, TF over GST control) and the binding signal (ELK3) is reported as 1.07 fold enrichment (6-mer frequency, TF over GST control). For the same sequence, the binding signal (SPIC) was 1.06 fold enrichment (6-mer frequency, TF over GST control), the binding signal (ELK4) was 1.01 fold enrichment (6-mer frequency, TF over GST control) and the binding signal (ETV1) was 1.09 fold enrichment (6-mer frequency, TF over GST control). The binding signal (ETS2) was 1.04 fold enrichment (6-mer frequency, TF over GST control).

From paper PMC7862700, “An all-to-all approach to the identification of sequence-specific readers for epigenetic DNA modifications on cytosine”
